Assay results published in article PMC5540273 (PLoS ONE, 2017).

What was measured:
Settings in all cases: concentration: 1 μM, replicates: in singlicate; n = 1
TRPM6 = tested on: TRPM6
TSSK1B = tested on: TSSK1B
TSSK3 = tested on: TSSK3
TTK = tested on: TTK
TXK = tested on: TXK
[1] = tested on: TYK2(JH1domain-catalytic)
[2] = tested on: TYK2(JH2domain-pseudokinase)
TYRO3 = tested on: TYRO3
ULK1 = tested on: ULK1
ULK2 = tested on: ULK2
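Note: KINOMEscan kinase panel screen.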

SMILES | %Inh (TRPM6) [%] | %Inh (TSSK1B) [%] | %Inh (TSSK3) [%] | %Inh (TTK) [%] | %Inh (TXK) [%] | %Inh [1] [%] | %Inh [2] [%] | %Inh (TYRO3) [%] | %Inh (ULK1) [%] | %Inh (ULK2) [%]
Cc1cc(Nc2nc(-c3cccc(C)n3)nc3ccccc23)ccn1 [GW872411] | 0 | 0 | 0 | 0 | 0 | 0 | 1 | 0 | 4 | 0
COc1cc2nccc(Nc3cccc(Oc4ccccc4)c3)c2cc1OC.Cl [GW284543] | 11 | 11 | 13 | 0 | 3 | 5 | 0 | 0 | 6 | 15
Cc1ccc(-c2ccc3c(ccc4sc5c(c43)NC[C@@H](C)N=C5N(C)C)n2)cn1 | 0 | 0 | 0 | 0 | 0 | 0 | 0 | 0 | 0 | 0
CN1C(=O)C(Nc2cc(Cl)c(O)c(Cl)c2)=C(c2ccc(Cl)cc2)C1=O [SB-404321] | 0 | 0 | 22 | 0 | 0 | 0 | 13 | 0 | 0 | 0
COc1cc(Nc2ccnc3ccc(C(F)(F)F)cc23)cc(OC)c1OC [GW577382] | 0 | 0 | 13 | 17 | 54 | 19 | 0 | 0 | 0 | 0
COc1ccc(-c2coc3ccc(-c4nnc(SCc5cccc(C#N)c5)o4)cc23)cc1 | 0 | 0 | 0 | 6 | 2 | 10 | 0 | 0 | 0 | 5
CCS(=O)c1ccc(-c2coc3ccc(-c4nnc(C)o4)cc23)cc1 (centres unmarked) | 0 | 0 | 0 | 14 | 0 | 21 | 11 | 0 | 0 | 4
COc1cc(Nc2nccc(N3CCC(NC(=O)C(C)c4ccc(Cl)cc4)C3)n2)cc(OC)c1OC (centres unmarked) [GSK1379757] | 0 | 0 | 19 | 0 | 0 | 38 | 31 | 0 | 0 | 0
O=C1NC(=O)C(c2ccccc2)=C1Nc1cccc(O)c1 [SB-390534] | 0 | 0 | 0 | 0 | 14 | 14 | 0 | 0 | 0 | 12
Cc1nnc(-c2ccc3ncn(-c4ccc(S(C)=O)cc4)c3c2)o1 (centres unmarked) | 0 | 0 | 6 | 0 | 5 | 0 | 2 | 12 | 0 | 0
Cc1cccc(-c2nc(Nc3ccc4c(cnn4C)c3)c3ccccc3n2)n1 [GW876731] | 0 | 3 | 0 | 0 | 10 | 20 | 39 | 5 | 8 | 13
COC(=O)c1c(-c2ccccc2)c2cc(C)ccc2c(=O)n1Cc1ccccc1 | 0 | 0 | 0 | 5 | 0 | 0 | 0 | 0 | 0 | 0
CCC(=O)c1c(-c2ccccc2)c2cc(Cl)ccc2c(=O)n1Cc1cc(S(C)(=O)=O)n(CCC(C)(C)O)n1 | 18 | 0 | 1 | 4 | 18 | 0 | 6 | 0 | 0 | 7
Cc1ccccc1COc1cc(-n2cnc3cc(Cl)ccc32)sc1C(N)=O [GW813349] | 0 | 3 | 0 | 2 | 9 | 5 | 5 | 5 | 0 | 0
Nc1nc(N)c2nc(-c3ccccc3)[nH]c2n1 [SKF-12778] | 11 | 0 | 5 | 4 | 25 | 43 | 74 | 0 | 16 | 9
COC(=O)c1c(-c2ccccc2)c2cc(Br)ccc2c(=O)n1Cc1ccc(NC(=O)CCC(=O)O)cc1 | 0 | 0 | 0 | 9 | 39 | 4 | 0 | 0 | 8 | 11
Nc1ncnc2c1ncn2-c1ccc(Cl)cc1 [AH2635] | 44 | 0 | 16 | 0 | 5 | 25 | 39 | 0 | 0 | 0
Cn1c(=O)c(F)c(Nc2ccc(I)cc2F)c2c(=O)n(OC[C@H](O)CO)cnc21 | 0 | 0 | 0 | 15 | 23 | 0 | 0 | 2 | 0 | 0

SMILES | %Inh (TRPM6) [%] | %Inh (TSSK1B) [%] | %Inh (TSSK3) [%] | %Inh (TTK) [%] | %Inh (TXK) [%] | %Inh [1] [%] | %Inh [2] [%] | %Inh (TYRO3) [%] | %Inh (ULK1) [%] | %Inh (ULK2) [%]
Cc1nc(N(C)[C@H]2CN(C(=O)CC#N)CC[C@H]2C)c2cc[nH]c2n1 | 0 | 0 | 0 | 19 | 8 | 15 | 0 | 18 | 0 | 8
Nc1nccc2scc(-c3ccc4c(c3)CCN4C(=O)Cc3ccccc3)c12 [GSK2576924] | 13 | 0 | 14 | 0 | 4 | 14 | 0 | 0 | 2 | 0
C[C@@H]1CC[C@H](C(=O)NC2CCCCC2)CN1c1cc(-c2ccc3c(N)n[nH]c3c2)nc(N)n1 [GSK2291363] | 16 | 31 | 31 | 16 | 6 | 0 | 23 | 0 | 6 | 0
O=C(Nc1n[nH]c2nc(-c3ccccc3)c(Br)cc12)C1CC1 [SB-708998] | 18 | 25 | 14 | 24 | 14 | 14 | 1 | 0 | 30 | 0
COc1ccc(CNC(=O)NC2CCN(c3ccnc(Nc4ccc(F)cc4)n3)C2)cc1 (centres unmarked) [GSK1379706] | 4 | 0 | 21 | 21 | 0 | 27 | 23 | 0 | 0 | 0
O=C(Nc1ccc2c(c1)OCO2)NC1CCN(c2ccnc(NCc3ccc(F)cc3)n2)CC1 [GSK1379859] | 47 | 0 | 12 | 0 | 0 | 0 | 0 | 0 | 12 | 0
COc1cccc(C2=C(N(C)c3ccccc3)C(=O)NC2=O)c1 [SB-334865] | 26 | 0 | 7 | 0 | 22 | 12 | 42 | 0 | 19 | 0
FC(F)(F)c1ccc(-c2ncn(CCCN3CCOCC3)c2-c2ccncc2)cc1 [SB-217780] | 4 | 0 | 0 | 0 | 10 | 32 | 24 | 0 | 1 | 46
CCCC(=O)Nc1n[nH]c2ncc(-c3cccc4ccccc34)cc12 [SB-642057] | 48 | 36 | 0 | 0 | 52 | 0 | 38 | 0 | 18 | 1
COc1ccc(-c2cc3c(C)nc(N)nc3n([C@H]3CC[C@H](OCCO)CC3)c2=O)cn1 | 0 | 2 | 0 | 0 | 2 | 0 | 0 | 0 | 0 | 0
Nc1ncnc2c1ncn2-c1cccc2ccccc12 [SKF-97184] | 39 | 0 | 0 | 23 | 0 | 68 | 37 | 0 | 24 | 16
COc1cc2ncn(-c3cc(OCc4ccncc4Br)c(C(N)=O)s3)c2cc1OC [GW854278] | 0 | 0 | 0 | 0 | 21 | 0 | 5 | 11 | 2 | 0
O=C(Nc1n[nH]c2cc(-c3ccccc3F)ccc12)C1CC1 [SB-733371] | 0 | 0 | 0 | 0 | 12 | 0 | 0 | 0 | 2 | 8
O=c1cc(N2CCOCC2)nc2n(Cc3ccc(F)c(Cl)c3)ccn12 [GSK2297099] | 36 | 0 | 9 | 0 | 0 | 0 | 15 | 0 | 16 | 0
CCC(=O)c1c(-c2ccccc2)c2cc(Cl)ccc2c(=O)n1Cc1cc(S(C)(=O)=O)n(CC(N)=O)n1 | 0 | 0 | 0 | 8 | 0 | 0 | 0 | 0 | 0 | 0
Cc1ccc(Oc2ccc(Nc3ncnc4cc[nH]c34)cc2C)cn1 | 0 | 5 | 0 | 31 | 6 | 22 | 15 | 3 | 11 | 0
COc1cc2ncn(-c3cc(OCc4ccc(S(C)(=O)=O)cc4)c(C(N)=O)s3)c2cc1OC [GW869979] | 0 | 0 | 22 | 0 | 0 | 17 | 11 | 19 | 6 | 6
